Assay outcomes (PubChem BioAssay)
PNC assembly inh: inhibitors of perinucleolar compartment assembly; activity change (PNC), negative = inhibition, % at 10 µM; 140,000 compounds, 3.1% hits; PC3M PTB-GFP, PNC prevalence imaging, 16 h; active compounds read low;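 active = readout at or below -70, meaning at least 70% loss of cells showing the perinucleolar compartment, a nuclear body marking cancer cells; inconclusive = readout between -30 and a set limit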
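Compounds are pinned in duplicate onto adhered PC3M cells stably expressing GFP-tagged PTB and incubated 16 h at 37 C. Cells are then fixed, nuclei stained with Hoechst, and PNC-positive cells counted.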
HTT aggregate: reduces HttQ103-GFP aggregates in PC12 cells; PC12 HttQ103-GFP aggregates, Acumen cytometry, 40 h; Potency, µM (titrated, usually from 46.1 µM), most hits filed as inhibitors; 220,000 compounds, 1.1% hits; note: nearly all actives have a fitted effect of over 60% in size
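Inducible Q103 Huntingtin exon 1–GFP PC12 line, 1500 cells/well in phenol red free DMEM with 5% equine and 5% calf serum. Tebufenozide 100 nM induced expression; compounds titrated; aggregates quantified by cytometry.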
12-hLO inh: 12-hLO (ALOX12) enzyme inhibition. P18054. purified 12-hLO, xylenol orange hydroperoxide absorbance. Potency, µM (doses to about 57.1 µM), usual class: inhibitors. 150,000 compounds, 0.12% hits. AID 1452; note: nearly all actives have a fitted effect of over 55% in size
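Hydroperoxide output read as Fe(III)-xylenol orange absorbance, 573-to-405 nm ratio, after 30 min reaction with 40 uM arachidonic acid. Enzyme: 150 nM purified human 12hLO, 15 min compound preincubation; 25 mM Hepes pH 7.0, room temperature.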
IMPase inh: IMPase inhibition in cells. P97697. CHO-M1 cells, IP1 accumulation, HTRF TR-FRET ratio. inhibition (IP1 accumulation), % at 46.1 µM. 120,000 tested, under 10 active; active = well fitted curve in the direction sought with a large enough effect in the signal ratio, not every such curve was filed as active; inconclusive = small, poorly fitted or top-dose-only effect, or a change in a side signal; inactive = no such curve, though single readings can be large or run the other way; the % refers to the signal ratio;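 note: cells stimulated with carbachol in lithium chloride buffer; higher means more IMPase inhibition seen as more IP1 and lower FRET ratio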
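Measured: the HTRF emission ratio (665/620 nm) plus the 620 nm donor channel, each fitted to the Hill equation to give AC50. Cells were CHO-M1 given compounds up to 46 uM and a 30 min carbachol stimulation at 37C.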
HTT ATP protect: Huntington cell model cytoprotection by ATP luminescence. PC12 HTT-Q103 induced, cytoprotection, ATP luminescence, 40 h. Potency, µM (series often up to 56.4 µM), most hits filed as activators. 230,000 compounds, 0.14% hits. AID 1471; note: nearly all actives have a fitted effect of over 45% in size
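Quantitative HTS on tebufenozide-induced (100 nM) PC12 cells expressing HTTQ103 exon 1–GFP; compounds tested as a concentration series; survival measured via cellular ATP.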
NPSR antag: neuropeptide S receptor (human) antagonism, cAMP | CHO-NPSR cells, cAMP TR-FRET, antagonist mode | Potency, µM (titrated, usually from 38.3 µM), actives largely listed as inhibitors | 220,000 compounds, 1% hits | AID 1461; note: nearly all actives have a fitted effect of over 50% in size
Target sequence (Q6W5P4 whole entry, looked up): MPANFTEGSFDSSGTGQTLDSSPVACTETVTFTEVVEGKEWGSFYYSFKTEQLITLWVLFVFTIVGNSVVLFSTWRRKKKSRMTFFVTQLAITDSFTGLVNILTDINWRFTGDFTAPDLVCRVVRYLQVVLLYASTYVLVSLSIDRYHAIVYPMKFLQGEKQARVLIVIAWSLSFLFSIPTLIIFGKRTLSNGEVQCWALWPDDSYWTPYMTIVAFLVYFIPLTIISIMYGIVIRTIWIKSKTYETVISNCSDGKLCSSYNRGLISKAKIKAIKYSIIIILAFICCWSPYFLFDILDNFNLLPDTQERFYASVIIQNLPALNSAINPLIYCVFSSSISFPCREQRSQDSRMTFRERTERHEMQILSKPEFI
Large screens that a line does not name were inactive. Shown are actives, neighbours in structure and some others; about 3.3% of the full set was active somewhere. Unless noted, calls come from the whole dose curve; as a rule, active = well fitted curve in the direction sought with a large enough effect; inconclusive = small, poorly fitted or top-dose-only effect, or another doubt; inactive = no such curve, though single readings can be large; an effect the other way counts as inactive or inconclusive.

CC1=CS(=O)(=O)CC1Sc1ncn[nH]1 (stereo not drawn)	PNC assembly inh -100.0
COc1ccc(-c2csc(NC(=O)c3ccccc3NS(=O)(=O)c3ccc(F)c(F)c3)n2)cc1	HTT aggregate 2.5µM (no result: PNC assembly inh, 12-hLO inh, IMPase inh)
O=C(O)[C@H](Cc1ccc(O)c([N+](=O)[O-])c1)N1C(=O)c2ccccc2C1=O	none (no result: PNC assembly inh, HTT aggregate, IMPase inh, NPSR antag)
O=C(CCCCCn1c(=O)[nH]c2ccccc2c1=O)N1CCN(Cc2ccc3c(c2)OCO3)CC1	HTT aggregate 12.6µM
CCOCCCNC(=O)CCc1ccc(S(=O)(=O)Nc2ccc(C)cc2)cc1	none (no result: PNC assembly inh, 12-hLO inh, IMPase inh, HTT ATP protect)
Clc1ccc(CNCc2cccs2)cc1Cl	none (no result: IMPase inh, HTT ATP protect)
Cc1cccc2cc(C#N)c(SCC(=O)N3CC(=O)Nc4ccccc43)nc12	PNC assembly inh -85.3, HTT aggregate inconclusive, NPSR antag inconclusive
CCCCNC(=O)CSc1nc2ccccc2n1S(=O)(=O)c1ccc(Br)cc1	HTT aggregate inconclusive (no result: IMPase inh, HTT ATP protect)
O=C(Nc1ccc2nc3n(c(=O)c2c1)CCCC3)c1cc([N+](=O)[O-])ccc1F	PNC assembly inh inconclusive, HTT aggregate 14µM (no result: IMPase inh)
O=C(Nc1ccccc1)c1ccc(-c2ccccc2Cl)o1	PNC assembly inh -92 (no result: IMPase inh, HTT ATP protect)
N#Cc1cccc(NC(=O)N2CCCC3(CCN(C(=O)c4cnccn4)CC3)C2)c1	none (no result: PNC assembly inh, HTT aggregate, IMPase inh, NPSR antag)
COc1ccc(CCNC(=S)Nc2cc(C)ccc2C)cc1	12-hLO inh 7.9µM
Oc1ccc(C(c2nnnn2C2CCCCC2)N2CCOCC2)cc1 (stereo not drawn)	HTT aggregate 2.8µM (no result: PNC assembly inh, 12-hLO inh, IMPase inh, HTT ATP protect)
O=c1oc2ccccc2cc1-c1nc2ccccc2o1	none
c1cnc(N2CCN(c3ncnc4c3oc3ccccc34)CC2)nc1	none
COc1ccc2[nH]c(=O)c(CN(CC3CCCO3)C(=O)Nc3ccc(F)cc3)cc2c1 (stereo not drawn)	HTT aggregate 11µM, NPSR antag inconclusive
Cc1nnc2n1NC(c1ccc(Cl)cc1)C(C(=O)N1CCC(C)CC1)S2 (stereo not drawn)	PNC assembly inh -111.6
CC1=CS(=O)(=O)CC1Sc1nc(C)n[nH]1 (stereo not drawn)	none (no result: PNC assembly inh, 12-hLO inh, IMPase inh)
O=C(Nc1ccc(C(=O)OC[C@@H]2CCCN3CCCC[C@H]23)cc1)c1cccc(Br)c1	none (no result: IMPase inh, HTT ATP protect)
C=CC1=C(C)C2=Cc3c(C=C)c(C)c4[n]3[Sn+2][n]3c(c(C)c(CCC(=O)O)c3=CC3=NC(=C4)C(C)=C3CCC(=O)O)=CC1=N2	none (no result: PNC assembly inh, HTT aggregate, NPSR antag)
COC(=O)c1ccccc1NC(=O)COC(=O)c1ccccc1N=Nc1ccc(N(C)C)cc1	HTT aggregate 6.3µM (no result: IMPase inh)
O=C(COC(=O)c1ccc(Br)o1)Nc1ccc(S(=O)(=O)N2CCCC2)cc1	PNC assembly inh -80
O=C1/C(=C/c2ccc(C(=O)O)cc2)CCC/C1=C\c1ccc(C(=O)O)cc1	PNC assembly inh -93, HTT aggregate inconclusive (no result: IMPase inh, HTT ATP protect)
CCN1CCN(c2ccc(NC(=O)c3ccc([N+](=O)[O-])o3)cc2Cl)CC1	HTT aggregate 13µM (no result: PNC assembly inh, 12-hLO inh, IMPase inh)
CCOC(=O)c1cc(-c2ccc(F)cc2)n(CCC(=O)NC2CCN(Cc3ccccc3)CC2)c1C	NPSR antag inconclusive (no result: PNC assembly inh, 12-hLO inh, IMPase inh)
CCOc1ccc(NC(=S)NCc2ccc3[nH]c(C)cc3c2)cc1	none (no result: PNC assembly inh, 12-hLO inh, IMPase inh)
CN1/C(=C\C=C2/C(=O)Oc3ccccc3C2=O)C(C)(C)c2ccccc21	PNC assembly inh -91, HTT aggregate 7.9µM (no result: IMPase inh, HTT ATP protect)
O=C1CN(C(=O)CSc2nncs2)c2ccccc2N1	none (no result: PNC assembly inh, 12-hLO inh, IMPase inh)
CCOc1ccccc1NC(=O)CCN1CCN(S(=O)(=O)c2ccc(Br)cc2)CC1	PNC assembly inh -107.4, HTT aggregate inconclusive
CCCCCCCC/C=C\CCCCCCCCOC[C@H](COP(=O)([O-])OCC[N+](C)(C)C)OC(C)=O	none (no result: PNC assembly inh, HTT aggregate, IMPase inh, NPSR antag)
O=C(Nc1ccc(N2CCN(C(=O)c3ccccc3)CC2)c(Cl)c1)c1ccco1	HTT aggregate 22µM
c1ccc(CN2CCC(Nc3nc(-c4cccnc4)nc4ccccc34)CC2)cc1	none (no result: PNC assembly inh, 12-hLO inh, IMPase inh)
CC(C)C(=O)NNC(=O)c1csc(-c2cccs2)n1	none (no result: PNC assembly inh, 12-hLO inh, IMPase inh)
CC(=O)NCCNc1ncnc2ccc(-c3ccc4c(c3)OCO4)cc12	none (no result: PNC assembly inh, HTT aggregate, 12-hLO inh, IMPase inh, NPSR antag)
CCC(CC)C(=O)Nc1cc([N+](=O)[O-])ccc1F	none (no result: IMPase inh, HTT ATP protect)
Cn1nccc1NC(=O)CSCC(=O)O	none (no result: PNC assembly inh, 12-hLO inh, IMPase inh)
Brc1ccc(C2C3=C(Nc4ncnn42)c2ccccc2OC3c2ccncc2)cc1 (stereo not drawn)	HTT aggregate 10µM, NPSR antag inconclusive
